One may read the inhibition as the change of the read-out against control, counted positive when it falls.

Unmarked numbers belong to inactive results. How the calls were made is not given here.

We go through 40 compounds from PubChem BioAssay.

In this assay the target is Pantothenate synthetase (Mycobacterium tuberculosis (strain ATCC 25618 / H37Rv)) (UniProt P9WIL5). The assay is described as follows: Recombinant Mtb pantothenate synthetase (PanC) inhibitors, coupled enzyme, confirmatory (AID 375).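 Further: 0% = full reaction with vehicle and 100% = no enzyme background.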 The conditions noted are these: coupled enzyme assay; at 10 µM, stronger effect = higher value.
Pantothenate synthetase (Mycobacterium tuberculosis (strain ATCC 25618 / H37Rv)), sequence (P9WIL5 whole entry, looked up): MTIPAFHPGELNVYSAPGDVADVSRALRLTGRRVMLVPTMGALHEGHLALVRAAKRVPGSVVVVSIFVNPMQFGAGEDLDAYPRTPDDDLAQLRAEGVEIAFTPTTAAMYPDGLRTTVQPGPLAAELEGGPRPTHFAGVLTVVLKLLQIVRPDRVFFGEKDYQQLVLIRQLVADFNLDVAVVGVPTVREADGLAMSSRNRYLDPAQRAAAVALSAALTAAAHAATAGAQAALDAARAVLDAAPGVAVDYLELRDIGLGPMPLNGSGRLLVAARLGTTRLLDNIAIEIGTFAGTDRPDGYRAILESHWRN
Turning to `CC(=O)Nc1ccc(S(=O)(=O)Nc2nc3ccccc3nc2N2CCCC2)cc1`, the inhibition was 8%.
In the case of `CCOc1cc(NC(=O)c2ccco2)c(OCC)cc1NC(=O)COc1ccccc1C` it was 0%; in that of `O=S(=O)(c1ccc2c(c1)OCCO2)N1CCC(n2nnc3cc(F)ccc32)CC1`, 1%.
Take `Cc1ccc(S(=O)(=O)N(CC(=O)N2CCC(C(N)=O)CC2)c2cccc(C(F)(F)F)c2)cc1`: the inhibition is 0%.
As for `COc1cc(NC(=O)C2CC(c3cccc(OC)c3OC)=NO2)cc(OC)c1OC` (stereo not given), the inhibition is 0%.
In the case of `CC(C)OC(=O)c1cccc(C(=O)O)n1` it was 4%.
As for `Cc1ccc(-c2noc(CCC(=O)NCC3CCN(Cc4cccc(C)c4)CC3)n2)cc1`, the inhibition was 8%.
Turning to `O=C(CSc1nc(-c2ccco2)cc(C(F)(F)F)n1)NCCCn1ccnc1`, the inhibition is 8%.
For the compound `COc1ccc(CN(CCN(C)C)c2ccccn2)cc1`, the inhibition is 4%.
In the case of `O=C(CN1CCCN(S(=O)(=O)c2ccc(Br)cc2)CC1)Nc1ccc2cn[nH]c2c1`, the inhibition is 0%.
For `COc1cc(C2NC(=O)NC(C)=C2C(=O)OCC2CCCO2)ccc1O` (stereo not given), the inhibition is 0%.
For the compound `O=C(Nc1ccc2c(c1)OCO2)C(c1ccc(Cl)cc1)N1CCN(C(=O)c2ccco2)CC1` (stereo not given), the inhibition was 0%.
On to `Cc1nnc(SCc2ccccc2F)n1NCc1cccs1`, for which the inhibition was 3%.
`CC(=O)N1CCC(N(C(=O)Nc2ccc(C)c(C)c2)C2CCCC2)CC1`: the inhibition was 0%.
The result for `CN(CCc1ccccn1)c1ncnc2[nH]ncc12` reads 0%.
The result for `COc1ccc(CNc2nc3nc(C)cc(C)n3n2)cc1OC` reads 1%; that for `CN(C)CCN(Cc1ccccc1)c1ccccn1`, 5%.
The result for `CCSc1nnc(-c2cccs2)o1` reads 0%; that for `CC(=O)NC(Cc1ccccc1)C(=O)NC1CCN(C(=O)c2cnccn2)CC1` (stereo not given), 0%.
For `CN1CCc2c(sc3c2c(=O)n(-c2ccccc2)c2nnc(SCc4ccc(F)cc4)n32)C1`, the inhibition was 0%.
As for `O=C(c1ccco1)N1CCN(S(=O)(=O)c2ccc(Oc3ccccc3)cc2)CC1`, the inhibition is 0%.
For the compound `CN(C)CCSc1nnc2sc3ccccc3n12`, the inhibition was 8%.
With `CCOC(=O)Nc1ccc2c(c1)N(C(=O)CCN1CCOCC1)c1ccccc1S2`, the inhibition was 3%.
Regarding `COc1ccccc1N1CCN(C(=O)c2ccc3nc(-c4ccco4)c(-c4ccco4)nc3c2)CC1`, the inhibition is 9%.
Take `O=C(O)CCc1ccc(-c2ccc(F)cc2)n1CC(=O)O`: the inhibition is 0%.
For the compound `CCOC(=O)c1nn(-c2sc(C(=O)OC)c(C)c2C(=O)OC)cc1O`, the inhibition was 18%.
As for `CCC(NC(C)C)C(O)c1ccc(O)c(O)c1` (stereo not given), the inhibition was 0%.
As for `Cc1ccc(S(=O)(=O)NCCNC(=O)C2CCCNC2=O)cc1` (stereo not given), the inhibition is 6%.
As for `NC(=O)c1cc(-c2ccccc2)nc(Oc2ccccc2)n1`, the inhibition is 1%.
For `COc1cccc(-c2cc(C(=O)Nc3cc(OC)c(OC)c(OC)c3)no2)c1`, the inhibition was 0%.
For `COc1ccccc1N1CCN(C(=O)c2cc(-c3ccc(Cl)c(Cl)c3)on2)CC1`, the inhibition was 0%.
The result for `O=S1(=O)C=C(Sc2nc3ccccc3s2)c2ccccc21` reads 0%; that for `O=C(C1=C(O)C(=O)N(Cc2ccccc2)C1c1ccncc1)c1ccco1` (stereo not given), 0%; that for `CCCCOc1cc(C(=O)NCCN(CC)CC)c2ccccc2n1`, 0%.
In the case of `COc1ccccc1N1CCN(C(CNS(=O)(=O)c2cc(F)ccc2F)c2cccnc2)CC1` (stereo not given), the inhibition was 0%.
The result for `COC(=O)C1=C(C)NC(=O)C1(Nc1ccc(Cl)cn1)C(F)(F)F` (stereo not given) reads 0%; that for `COc1cc(C(=O)Nc2cc(C)ccn2)cc(OC)c1OC`, 0%; that for `COCCOC(=O)C1=C(N)OC2=C(C(=O)CC(C)(C)C2)C1c1cccnc1` (stereo not given), 0%.
`CCCc1cc(C(=O)Nc2ccc(C(C)=O)cc2)no1`: the inhibition is 0%.
The result for `CCOC(=O)Cc1ccc(NS(=O)(=O)c2ccc(SC)cc2)cc1` reads 0%.
